Hits are enriched below; roughly 0.53% of the tested compounds scored in any of these assays.
GLS inhibitor: qHTS for Inhibitors of Glutaminase (GLS). GLS enzymatic activity, qHTS titration. Potency, µM (highest dose often 45.5 µM), without a hit: top-dose activity change, negative = inhibition, most hits filed as inhibitors. hit rate 0.21% among 410,000. AID 624170, 2012; note: potency is the fitted concentration of half-maximal effect
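Two-point fluorescence kinetic (t0, 30 min RT) for hKGA; glutamate detected via glutamate oxidase–HRP–Amplex Red. Substrate: 1 mM L-glutamine solution; buffer 45 mM KH2PO4, pH 8.2.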
PGK inhibitor: qHTS Assay to Find Inhibitors of Phosphoglycerate Kinase | Phosphoglycerate kinase, glycosomal (Trypanosoma brucei brucei), P07378 | PGK/GAPDH coupled, Kinase-Glo luminescence, 60 min | Potency, µM (doses to about 57.5 µM), without a hit: at the highest dose activity change, negative = inhibition, usual class: inhibitors | hit rate 0.043% among 380,000 | AID 602233, 2012; note: potency is the fitted concentration of half-maximal effect; nearly all actives have a fitted effect of over 60% in size
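Recombinant glycosomal PGK reaction used 1,3-bisphosphoglycerate generated in-well by GAPDH (100nM final) in 100mM TEA pH 7.6, 5mM MgCl2, 0.01% Tween-20. After 60 minutes at room temperature, ATP was read by Kinase-Glo Plus luminescence end-point.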
PI4K2A block: qHTS for small molecular inhibitors of PI4K2A. AID 1346378, 2018. activity change, negative = inhibition, % at 76.9 µM. purified PI4K2A, ADP-Glo luminescence, 1 h; active compounds read low. hit rate 0.13% among 420,000; in the data active = activity change below about -50%; inconclusive = mostly about -30% to -49%;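 note: -100% = wells without enzyme as full effect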
Target sequence (Q9BTU6 whole entry, looked up): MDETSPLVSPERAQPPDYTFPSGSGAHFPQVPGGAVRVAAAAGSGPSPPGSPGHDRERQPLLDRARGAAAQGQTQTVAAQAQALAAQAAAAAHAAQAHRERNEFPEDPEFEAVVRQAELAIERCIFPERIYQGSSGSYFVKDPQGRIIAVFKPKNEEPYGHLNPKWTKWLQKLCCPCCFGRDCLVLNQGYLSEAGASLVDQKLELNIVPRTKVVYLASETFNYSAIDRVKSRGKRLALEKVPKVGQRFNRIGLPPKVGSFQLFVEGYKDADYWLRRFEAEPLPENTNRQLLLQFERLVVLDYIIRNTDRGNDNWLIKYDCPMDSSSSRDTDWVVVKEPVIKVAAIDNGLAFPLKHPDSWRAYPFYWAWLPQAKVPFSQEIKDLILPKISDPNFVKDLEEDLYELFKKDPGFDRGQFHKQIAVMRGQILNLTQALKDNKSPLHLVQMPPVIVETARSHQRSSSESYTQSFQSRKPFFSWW
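In this quantitative HTS, ADP production by PI4K2A was quantified luminescently after 1 h at ambient temperature; 100 microM adenosine served as plate-quality control.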
USP1-UAF1 inh: Inhibitors of USP1/UAF1: Primary Screen | recombinant USP1/UAF1, Ub-Rhodamine cleavage fluorescence | AID 743255, 2014 | hit rate 0.23% among 390,000 | Ubiquitin carboxyl-terminal hydrolase 1 (Homo sapiens), O94782 | Potency, µM (series often up to 57.1 µM), for the others: at the top dose activity change, negative = inhibition, hits mostly inhibitors; note: potency is the fitted concentration of half-maximal effect; nearly all actives have a fitted effect of over 60% in size
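In this screen, compounds sit with the deubiquitinase complex (1nM) for 15 min at room temperature before Ub-Rho is added at 150nM final. Fluorescence rise is then followed for 6 reads every 60 seconds.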
* hit, by the source's call; ! = not active in a repeat; [ ] = remark or other dose. Unless noted, calls come from the whole dose curve; as a rule, active = well fitted curve in the direction sought with a large enough effect; inconclusive = small, poorly fitted or top-dose-only effect, or another doubt; inactive = no such curve, though single readings can be large; an effect the other way counts as inactive or inconclusive. Unless noted, % is set by controls: 0 for no effect and ±100 for the full control effect.

Oc1ccc(NCc2ccccc2OCc2ccccc2F)cc1 was read as GLS inhibitor 12%, PGK inhibitor -3%, PI4K2A block inconclusive and USP1-UAF1 inh inconclusive.
For CC(CC1c2ccccc2CCc2ccccc21)CN(C)C (stereo unspecified) the results were PI4K2A block 0.
COc1ccc(-c2ccc(NC(=O)c3ccco3)cc2)nn1 was read as GLS inhibitor -1%, PGK inhibitor inconclusive, PI4K2A block -53* and USP1-UAF1 inh -1%.
`CC1=CC2=NC(=O)/C(=C/c3coc4ccc(Cl)cc4c3=O)C(=N)N2O1` gave GLS inhibitor 0%, PGK inhibitor inactive, PI4K2A block -6 and USP1-UAF1 inh 28µM*.
Screening CCN(CC)c1ccc2cc(-c3nc(-c4cc(OC)c(OC)c(OC)c4)no3)c(=O)oc2c1 returned GLS inhibitor -17%, PGK inhibitor 0%, PI4K2A block -1 and USP1-UAF1 inh 40µM*.
`CCOC(=O)Cc1nnc(Nc2cccc(C)c2)c2ccccc12` gave GLS inhibitor 16%, PGK inhibitor -1%, PI4K2A block 0 and USP1-UAF1 inh -5%.
O=C1C(=Cc2ccc(F)cc2)CCc2ccccc21 was read as GLS inhibitor -12% and PI4K2A block -73*.
Screening CCCCCCCCCCCCOCCO returned PI4K2A block 1.
O=C(O)CCCCCN1C(=O)/C(=C\c2ccc(-c3ccc(Cl)cc3)o2)SC1=S was read as GLS inhibitor inconclusive, PGK inhibitor -2%, PI4K2A block 0 and USP1-UAF1 inh inconclusive.
Screening Fc1ccc(C(c2ccc(F)cc2)N2CCN(CC=Cc3ccccc3)CC2)cc1 returned GLS inhibitor 0%.
`O=C(O)c1ccccc1N/N=C/c1c(Sc2nnnn2-c2ccccc2)nc2ccccn2c1=O` gave GLS inhibitor 11µM*, PGK inhibitor -29%, PI4K2A block 6 and USP1-UAF1 inh 71%.
`CCCOCc1cc(CN2CCN(c3cccc(Cl)c3)CC2)c(O)c2ncccc12` gave GLS inhibitor 1%, PGK inhibitor -6%, PI4K2A block -1 and USP1-UAF1 inh inconclusive.
O=c1c(/C=N/Nc2ccccc2)c(Sc2nnnn2-c2ccccc2)nc2ccccn12 was read as GLS inhibitor 8%, PGK inhibitor 1%, PI4K2A block 3 and USP1-UAF1 inh 3.2µM*.
`CCOC(=O)NNc1ccc(N(CC)CC(C)O)nn1` (stereo unspecified) gave GLS inhibitor -12% and PI4K2A block 0.
For Cn1ncc(SCc2ccccc2)c(Cl)c1=O the results were GLS inhibitor 19%, PGK inhibitor -2%, PI4K2A block 0 and USP1-UAF1 inh inconclusive.
For O=C(CSc1nnc(-c2ccncc2)n1Cc1ccco1)Nc1nccs1 the results were GLS inhibitor -6%, PGK inhibitor -1%, PI4K2A block 3 and USP1-UAF1 inh -15%.
CC(C)(C)OC(=O)NCc1ccccc1/C=C/S(=O)(=O)NCc1ccccc1 was read as PI4K2A block -10.
For O=c1oc2c(O)c(O)cc3c(=O)oc4c(O)c(O)cc1c4c23 the results were GLS inhibitor 2.8µM*!, PGK inhibitor 0.89µM*, PI4K2A block -23 and USP1-UAF1 inh inconclusive.
For Cc1ccc(O)c(N=Cc2sc3ccccc3c2Cl)c1 the results were GLS inhibitor 11µM*, PGK inhibitor -8%, PI4K2A block 1 and USP1-UAF1 inh -20%.
For CCS(=O)(=O)c1ccc(O)c(NC(=O)/C=C/c2ccccc2)c1 the results were GLS inhibitor 1%, PGK inhibitor -9%, PI4K2A block 13 and USP1-UAF1 inh -13%.
For CN(C)c1ccc(-c2[nH][nH]c(=O)c2NC(=O)c2ccccn2)cc1 the results were GLS inhibitor 36% and PI4K2A block -64*.
Screening Nc1ccc(N2CCOCC2)c2nonc12 returned GLS inhibitor 35%, PGK inhibitor 1%, PI4K2A block -60* and USP1-UAF1 inh 18µM*.
Screening COc1cc2cccc(OC)c(=O)c2c(O)c1OC returned GLS inhibitor 4%, PGK inhibitor inactive, PI4K2A block 1 and USP1-UAF1 inh -14%.
For CCOC(=O)c1ccc(NC2=CC(=O)C(=O)c3ccccc32)cc1 the results were GLS inhibitor -4%, PGK inhibitor -4%, PI4K2A block -25 and USP1-UAF1 inh 7.9µM*.
Screening O=C(O)c1ccc2nc(-c3ccco3)c(-c3ccco3)nc2c1 returned GLS inhibitor 7.1µM*, PGK inhibitor inconclusive, PI4K2A block -14 and USP1-UAF1 inh -26%.
For C(=C1NCCN1)c1cccc2ccccc12 the results were GLS inhibitor -6%.
`COc1cc(C=C2C(=O)C=CC2=O)ccc1O` gave GLS inhibitor 77% and PI4K2A block -56*.
Screening CC(C)(C)C(=O)c1sc2nc(-c3cccs3)cc(C(F)(F)F)c2c1N returned GLS inhibitor 1%, PGK inhibitor -4%, PI4K2A block 0 and USP1-UAF1 inh 1.3µM*.
COc1ccc(N2CCN(C(=O)c3cc(-c4cc(OC)ccc4OC)nc4ccccc34)CC2)cc1 was read as GLS inhibitor 24%, PGK inhibitor inactive, PI4K2A block -3 and USP1-UAF1 inh inconclusive.
`CC(C)(C)c1ccc(C(=O)CCCCl)cc1` gave PI4K2A block -5.
`CC(=O)c1ccc(N2CCN(C(=O)C3CCC3)CC2)cc1` gave GLS inhibitor 5%, PGK inhibitor inactive, PI4K2A block 4 and USP1-UAF1 inh -9%.
Screening COc1ccc(-c2cc3nc(C)cc(N)n3n2)cc1 returned GLS inhibitor 7%, PGK inhibitor inconclusive, PI4K2A block -88* and USP1-UAF1 inh -20%.
For Cc1ccc(NC2=C(N3CCOCC3)C(=O)c3ccccc3C2=O)cc1 the results were GLS inhibitor 37%, PGK inhibitor -7%[11.5 µM], PI4K2A block inconclusive and USP1-UAF1 inh 40µM*.
